Data taken from PubChem BioAssay (EPA / NIEHS).
Calls of active or inactive are those of the source. How the source made its calls: active means hit-call score of the fitted dose curve at least 0.9, where 1 is the maximum; inactive means score below 0.9.

Legend:
Settings in all cases: mRNA level, 48 h; actives raise or lower the signal
[1] = read-out: Bcl-2 (BID) gene, BID (gene 637); assay: LTEA_HepaRG_BID: Life Technologies and Expression Analysis (LTEA) Assay for Bcl-2 (BID) gene using HepaRG (AID 2283476)
Summary of the method: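 Duplicate 48 h treatments of HepaRG cells in serum-free induction medium spanned 100 uM downward in half-log steps, 0.5% DMSO. Transcript change quantified by qRT-PCR against three housekeeping genes, fitted up or down versus DMSO.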

Caspase-3 (Homo sapiens) = Caspase-3 (Homo sapiens) (UniProt P42574); assay: LTEA_HepaRG_CASP3: Life Technologies and Expression Analysis (LTEA) Assay for cysteine-aspartic acid protease (CASP3) using HepaRG (AID 2283477)
Summary of the method: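 Differentiated human HepaRG cells in serum-free induction medium were exposed 48 h to 8-point half-log concentrations from 100 uM (0.5% DMSO vehicle). CASP3 mRNA was measured by qRT-PCR, normalised to ACTB, GAPDH and POLR2A, with bidirectional fitting against DMSO.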

[2] = read-out: Cytochrome P450 (CYP24A1), CYP24A1 (gene 1591); assay: LTEA_HepaRG_CYP24A1: Life Technologies and Expression Analysis (LTEA) Assay for Cytochrome P450 (CYP24A1) using HepaRG (AID 2283478)
Summary of the method: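 Differentiated HepaRG cells, pre-cultured 48 h, were exposed in duplicate for 48 h in serum-free induction medium to 8 half-log concentrations (top 100 uM, 0.5% DMSO). CYP24A1 mRNA was quantified by TaqMan qRT-PCR, normalized to ACTB/GAPDH/POLR2A, fitted bidirectionally versus DMSO.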

[3] = read-out: Cytochrome P450 (CYP1A2), CYP1A2 (gene 1544); assay: LTEA_HepaRG_CYP1A2: Life Technologies and Expression Analysis (LTEA) Assay for Cytochrome P450 (CYP1A2) using HepaRG (AID 2283479)
Summary of the method: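 Differentiated human HepaRG cells in serum-free induction medium were exposed in duplicate for 48 h to 8-point half-log concentrations up to 100 uM in 0.5% DMSO. CYP1A2 mRNA measured by qRT-PCR, normalized to ACTB, GAPDH, POLR2A; bidirectional fit vs DMSO.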

[4] = read-out: cysteine-aspartic acid protease (CASP8), CASP8 (gene 841); assay: LTEA_HepaRG_CASP8: Life Technologies and Expression Analysis (LTEA) Assay for cysteine-aspartic acid protease (CASP8) using HepaRG (AID 2283480)
Summary of the method: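 Concentration-response in duplicate up to 100 uM (half-log steps, 0.5% DMSO) on differentiated HepaRG cultures for 48 h. Expression change of CASP8 mRNA is determined by TaqMan qRT-PCR with housekeeping-gene normalization.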

[5] = read-out: Cytochrome P450 (CYP2B6), CYP2B6 (gene 1555); assay: LTEA_HepaRG_CYP2B6: Life Technologies and Expression Analysis (LTEA) Assay for Cytochrome P450 (CYP2B6) using HepaRG (AID 2283481)
Summary of the method: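 Differentiated HepaRG cells, serum-free induction medium, exposed 48 h in duplicate to 8-point half-log concentrations from 100 uM in 0.5% DMSO. CYP2B6 mRNA by qRT-PCR, normalized to ACTB, GAPDH, POLR2A; bidirectional fit versus DMSO.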

CYP2C8 (gene 1558) = assay: LTEA_HepaRG_CYP2C8: Life Technologies and Expression Analysis (LTEA) Assay for CYP2C8 using HepaRG (AID 2283483)
Summary of the method: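 This is a transcriptional endpoint in HepaRG cultures: 48 h exposure, highest concentration 100 uM. CYP2C8 mRNA is quantified by TaqMan qRT-PCR.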

CYP2C9 (gene 1559) = assay: LTEA_HepaRG_CYP2C9: Life Technologies and Expression Analysis (LTEA) Assay for CYP2C9 using HepaRG (AID 2283484)
Summary of the method: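 Eight-point concentration-response (highest 100 uM, half-log dilutions) in HepaRG cells for 48 h; CYP2C9 expression by qRT-PCR normalized to ACTB, GAPDH, POLR2A. Bidirectional fit, DMSO baseline.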

CYP2E1 (gene 1571) = assay: LTEA_HepaRG_CYP2E1: Life Technologies and Expression Analysis (LTEA) Assay for CYP2E1 using HepaRG (AID 2283485)
Summary of the method: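 CYP2E1 transcript measured by Fluidigm qRT-PCR against three housekeeping genes in human HepaRG cells treated 48 h (top 100 uM, half-log steps, 0.5% DMSO vehicle). Gain or loss fitted relative to DMSO baseline.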

[6] = read-out: Cytochrome P450 2C19 (Homo sapiens) (UniProt P33261); assay: LTEA_HepaRG_CYP2C19: Life Technologies and Expression Analysis (LTEA) Assay for CYP2C19 using HepaRG (AID 2283482)
Summary of the method: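 Differentiated human HepaRG cells were exposed for 48 h in serum-free induction medium to 8 concentrations (top 100 uM, half-log steps, 0.5% DMSO). CYP2C19 mRNA was measured by qRT-PCR, normalized to ACTB/GAPDH/POLR2A, and fitted bidirectionally against DMSO.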

Measured: AC50

Chain of Caspase-3 (Homo sapiens) (P42574 whole entry, looked up): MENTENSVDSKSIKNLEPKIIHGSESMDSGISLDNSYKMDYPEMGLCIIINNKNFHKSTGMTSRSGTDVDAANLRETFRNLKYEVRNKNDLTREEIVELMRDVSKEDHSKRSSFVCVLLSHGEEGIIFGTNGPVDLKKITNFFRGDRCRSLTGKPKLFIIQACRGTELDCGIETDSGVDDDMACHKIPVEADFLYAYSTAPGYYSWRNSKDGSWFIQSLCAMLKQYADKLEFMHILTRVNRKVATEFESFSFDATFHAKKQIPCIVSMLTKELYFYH
Chain of Cytochrome P450 2C19 (Homo sapiens) (P33261 whole entry, looked up): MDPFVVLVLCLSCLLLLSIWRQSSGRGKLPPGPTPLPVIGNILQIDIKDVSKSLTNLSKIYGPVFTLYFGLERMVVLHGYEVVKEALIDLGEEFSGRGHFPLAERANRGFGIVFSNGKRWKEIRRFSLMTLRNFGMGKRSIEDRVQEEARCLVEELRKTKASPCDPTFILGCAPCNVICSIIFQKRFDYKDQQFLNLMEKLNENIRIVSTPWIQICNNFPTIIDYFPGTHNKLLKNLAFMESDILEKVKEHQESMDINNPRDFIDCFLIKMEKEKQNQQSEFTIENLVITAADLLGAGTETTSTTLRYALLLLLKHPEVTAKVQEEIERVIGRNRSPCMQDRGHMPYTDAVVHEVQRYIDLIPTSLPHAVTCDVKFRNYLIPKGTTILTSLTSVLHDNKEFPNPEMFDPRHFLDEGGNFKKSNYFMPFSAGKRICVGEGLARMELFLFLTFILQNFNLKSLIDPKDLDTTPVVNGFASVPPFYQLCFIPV

S=C([S-])NCCNC(=S)[S-].[Mn+2]
active: Caspase-3 (Homo sapiens) 0.594 µM | [3] 0.654 µM | [4] 3.99 µM | [5] 2.35 µM | CYP2C8 (gene 1558) 2.31 µM | CYP2C9 (gene 1559) 2.23 µM | CYP2E1 (gene 1571) 3.82 µM
inactive: [1] | [2]

C=CCOC(Cn1ccnc1)c1ccc(Cl)cc1Cl (centres undefined)
active: [4] 84 µM | [5] 31.6 µM | [6] 34.3 µM | CYP2C8 (gene 1558) 27.2 µM | CYP2C9 (gene 1559) 33.1 µM | CYP2E1 (gene 1571) 13.1 µM
inactive: [1] | Caspase-3 (Homo sapiens) | [2]

CCCCOC(=O)[C@@H](C)Oc1ccc(Oc2ccc(C(F)(F)F)cn2)cc1
active: CYP2E1 (gene 1571) 17 µM
not listed: [6]
inactive: all other assays above

N#CSCSc1nc2ccccc2s1
active: [2] 12.4 µM | CYP2C9 (gene 1559) 75.3 µM | CYP2E1 (gene 1571) 81.2 µM
not listed: [6]
inactive: all other assays above

COC(=O)CSc1cc(N=c2sc(=O)n3n2CCCC3)c(F)cc1Cl
active: [5] 38.8 µM | CYP2E1 (gene 1571) 50 µM
not listed: [6]
inactive: all other assays above

CCOC(=O)c1ccc(O)cc1
not listed: [6]
inactive: all other assays above

c1ccc(Nc2ccccc2)cc1
active: [5] 24.9 µM
not listed: CYP2C9 (gene 1559) | [6]
inactive: all other assays above

CCCCCCC(C)OC(=O)COc1nc(F)c(Cl)c(N)c1Cl (centres undefined)
active: [5] 50 µM
not listed: CYP2C9 (gene 1559) | [6]
inactive: all other assays above

CCN(Cc1c(F)cccc1Cl)c1c([N+](=O)[O-])cc(C(F)(F)F)cc1[N+](=O)[O-]
active: [3] 13.3 µM | [5] 12.7 µM | CYP2E1 (gene 1571) 40.9 µM
not listed: [6]
inactive: all other assays above

C#C[C@]1(O)CC[C@H]2[C@@H]3CCC4=CC(=O)CC[C@@H]4[C@H]3CC[C@@]21CC
active: CYP2E1 (gene 1571) 0.00149 µM
not listed: [6]
inactive: all other assays above

CC(C)(C)[C@@H](O)[C@@H](Cc1ccc(Cl)cc1)n1cncn1
active: [3] 50 µM | [5] 3.37 µM | CYP2E1 (gene 1571) 50 µM
not listed: [6]
inactive: all other assays above

CCNc1nc(N)nc(Cl)n1
active: [5] 6.87 µM | CYP2E1 (gene 1571) 50 µM
not listed: [6]
inactive: all other assays above

CCCCOC(=O)C(C)Oc1ccc(Oc2ccc(C(F)(F)F)cn2)cc1 (centres undefined)
not listed: [6]
inactive: all other assays above

CCCOC(=O)NCCCN(C)C
not listed: [6]
inactive: all other assays above
